Among the test systems are NCI-H23 lung; NCI-H226 lung; NCI-H322M lung; HOP-62 NSCLC; NCI-H460 lung; HOP-92 NSCLC; NCI-H522 lung; A549/ATCC NSCLC; 786-0 renal; COLO 205 colon.
What all share (assay): NCI-60 one-dose screen, 48 h (100 = growth as untreated, 0 = no growth, -100 = all killed)
Holding throughout (conditions): 10 µM unless noted

SMILES strings stand for the structures. Values joined by “and” are separate entries in the source; they are usually repeats but may differ in a detail not shown here. Equal values may be shown once. Compounds without any hit were thinned out: in the full panel of roughly 83,000, 20% have a hit.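 Method: cells in 96-well plates; compound added at one concentration; 48 h incubation; percent growth measured; values under 10 scored active.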 Active and inactive are the calls of the source.

Turning to `C(=N\OCCc1ccccc1)/c1ccccn1`, the growth is 109% (inactive) with NCI-H23 lung; 121% (inactive) and 108% (inactive) in the experiment on NCI-H226 lung; 138% (inactive) and 105% (inactive) with NCI-H322M lung; 127% (inactive) in the experiment on HOP-62 NSCLC; 103% (inactive) and 111% (inactive) in the experiment on NCI-H460 lung; 103% (inactive) in the experiment on HOP-92 NSCLC. The growth in the experiment with NCI-H522 lung is 112% (inactive) and 102% (inactive); with A549/ATCC NSCLC, 102% (inactive) and 101% (inactive); in the experiment on 786-0 renal it was 96.7% (inactive) and 97.1% (inactive); with COLO 205 colon, 135% (inactive) and 115% (inactive).

For `CC1(C)CC(=O)NC1=O`, the growth is 96.5% (inactive) in the experiment on NCI-H23 lung; 99.6% (inactive) with NCI-H226 lung; 94.2% (inactive) in the experiment on NCI-H322M lung; 101% (inactive) with HOP-62 NSCLC; 108% (inactive) with NCI-H460 lung; 114% (inactive) in the experiment with HOP-92 NSCLC. The growth in the experiment on NCI-H522 lung is 96.8% (inactive); with A549/ATCC NSCLC, 99.3% (inactive); in the experiment on 786-0 renal, 97.6% (inactive); in the experiment with COLO 205 colon, 113% (inactive).

In the case of `N#Cc1ccc(/C=C/C(=O)c2ccccc2)cc1`, the growth in the experiment with NCI-H23 lung was 100% (inactive) and 95.2% (inactive); in the experiment on NCI-H226 lung, 105% (inactive) and 107% (inactive); in the experiment with NCI-H322M lung, 93.2% (inactive) and 98.2% (inactive); with HOP-62 NSCLC it was 96.6% (inactive) and 110% (inactive); in the experiment with NCI-H460 lung it was 78.7% (inactive) and 106% (inactive); in the experiment with HOP-92 NSCLC, 73.1% (inactive) and 85.7% (inactive). Further, the growth is 83.1% (inactive) in the experiment with NCI-H522 lung; 88.2% (inactive) and 98.7% (inactive) with A549/ATCC NSCLC; 102% (inactive) with 786-0 renal; 81.6% (inactive) and 113% (inactive) in the experiment with COLO 205 colon.

On to `Clc1ccc(/C=C/c2ccc3ccccc3n2)cc1`, for which the growth with NCI-H23 lung was 37.6% (inactive) and 89.5% (inactive) and 71.2% (inactive); with NCI-H226 lung, 84.1% (inactive) and 81.1% (inactive) and 92.6% (inactive); in the experiment on NCI-H322M lung it was 38.8% (inactive) and 90.3% (inactive) and 86.1% (inactive); in the experiment on HOP-62 NSCLC, 45.2% (inactive) and 95.4% (inactive) and 93.5% (inactive); with NCI-H460 lung, 8.45% (active) and 86% (inactive) and 81.1% (inactive); in the experiment on HOP-92 NSCLC, 42.9% (inactive) and 67% (inactive) and 85.3% (inactive). Further, the growth is -38.8% (active) and 79.1% (inactive) and 76.8% (inactive) in the experiment with NCI-H522 lung; 25.9% (inactive) and 92.3% (inactive) and 96.6% (inactive) in the experiment with A549/ATCC NSCLC; 55.3% (inactive) and 97.8% (inactive) and 100% (inactive) in the experiment on 786-0 renal; -6.62% (active) and 112% (inactive) and 100% (inactive) in the experiment on COLO 205 colon.

For the compound `CC(C)(C)C1CCC(=NO)CC1` (stereo unspecified), the growth in the experiment on NCI-H23 lung is 95.5% (inactive); in the experiment with NCI-H226 lung it was 99.9% (inactive); with NCI-H322M lung it was 106% (inactive); in the experiment with HOP-62 NSCLC, 95.9% (inactive); in the experiment on NCI-H460 lung, 99.6% (inactive); in the experiment on HOP-92 NSCLC, 71.4% (inactive). Further, the growth was 92.5% (inactive) in the experiment on NCI-H522 lung, 91.6% (inactive) with A549/ATCC NSCLC, 94.5% (inactive) with 786-0 renal and 117% (inactive) with COLO 205 colon.

On to `ON=C(C1CCCCC1)C1CCCCC1`, for which the growth is 97.8% (inactive) with NCI-H23 lung; 102% (inactive) in the experiment with NCI-H226 lung; 93.2% (inactive) in the experiment on NCI-H322M lung; 99.5% (inactive) in the experiment with HOP-62 NSCLC; 108% (inactive) with NCI-H460 lung; 85.7% (inactive) in the experiment with HOP-92 NSCLC. Further, the growth in the experiment with NCI-H522 lung was 107% (inactive); in the experiment with A549/ATCC NSCLC, 95.9% (inactive); in the experiment with 786-0 renal, 99.9% (inactive); in the experiment with COLO 205 colon it was 109% (inactive).

On to `Cc1ccc(NC(=S)N/C=C(\c2ccccc2)S(=O)Cc2ccccc2)c(C)c1` (stereo unspecified), for which the growth was 99.7% (inactive) in the experiment with NCI-H23 lung; 90.2% (inactive) with NCI-H226 lung; 94.8% (inactive) in the experiment with NCI-H322M lung; 95.8% (inactive) in the experiment with HOP-62 NSCLC; 101% (inactive) in the experiment with NCI-H460 lung; 80.1% (inactive) in the experiment on HOP-92 NSCLC. Further, the growth in the experiment on NCI-H522 lung was 90.5% (inactive); in the experiment on A549/ATCC NSCLC, 97.7% (inactive); in the experiment on 786-0 renal, 98.2% (inactive); in the experiment on COLO 205 colon it was 104% (inactive).

For `COc1cc(NCCCCCCCNC(C)C)c2nccc(C)c2c1`, the growth in the experiment with NCI-H23 lung is 81.4% (inactive) and 77.1% (inactive); in the experiment with NCI-H226 lung, 90.9% (inactive) and 75.7% (inactive); in the experiment on NCI-H322M lung, 87% (inactive) and 68.5% (inactive); with HOP-62 NSCLC it was 73.6% (inactive) and 72.1% (inactive); with NCI-H460 lung it was 85.5% (inactive) and 57.2% (inactive); in the experiment on HOP-92 NSCLC it was 39.3% (inactive) and 75.6% (inactive). Also, the growth in the experiment on NCI-H522 lung is 89.1% (inactive) and 91.7% (inactive); in the experiment with A549/ATCC NSCLC, 95.1% (inactive) and 90.6% (inactive); in the experiment with 786-0 renal it was 82.5% (inactive) and 82.1% (inactive); with COLO 205 colon, 53.8% (inactive) and -5.98% (active).

Take `CN1C2C=CC(=O)C1C1C(=O)N(c3ccccc3)C(=O)C12` (stereo unspecified): the growth in the experiment on NCI-H23 lung was 96.7% (inactive); in the experiment with NCI-H226 lung, 105% (inactive); with NCI-H322M lung, 98.4% (inactive); in the experiment with HOP-62 NSCLC, 91.2% (inactive); in the experiment on NCI-H460 lung, 80.6% (inactive); in the experiment on HOP-92 NSCLC, 32.3% (inactive). For the same compound, the growth was -8.8% (active) in the experiment with NCI-H522 lung, 106% (inactive) in the experiment on A549/ATCC NSCLC, 93.5% (inactive) in the experiment with 786-0 renal and 99.9% (inactive) with COLO 205 colon.

In the case of `S=c1nn[nH]n1C1CCCCC1`, the growth in the experiment on NCI-H23 lung was 111% (inactive); with NCI-H226 lung, 102% (inactive); with NCI-H322M lung it was 102% (inactive); with HOP-62 NSCLC, 126% (inactive); with NCI-H460 lung, 95.7% (inactive); in the experiment on HOP-92 NSCLC, 93.2% (inactive). For the same compound, the growth with NCI-H522 lung is 117% (inactive); in the experiment on A549/ATCC NSCLC, 106% (inactive); in the experiment with 786-0 renal, 99.7% (inactive); with COLO 205 colon, 123% (inactive).

In the case of `COc1ccc2nccc(Cl)c2c1`, the growth with NCI-H23 lung is 98.4% (inactive); with NCI-H226 lung, 85.1% (inactive); with NCI-H322M lung, 97.1% (inactive); in the experiment with HOP-62 NSCLC it was 98.4% (inactive); in the experiment on NCI-H460 lung it was 109% (inactive); in the experiment with HOP-92 NSCLC, 98.7% (inactive). The growth with NCI-H522 lung was 90.7% (inactive); in the experiment with A549/ATCC NSCLC, 91.9% (inactive); with 786-0 renal, 94.7% (inactive); in the experiment with COLO 205 colon, 105% (inactive).

On to `O=C(N=C1C(=O)C2(CCCCC2)C2(N=C(c3ccccc3)OC2=O)C12CCCCC2)c1ccccc1` (stereo unspecified), for which the growth in the experiment with NCI-H23 lung was 66.9% (inactive); in the experiment with NCI-H226 lung, 70.2% (inactive); in the experiment on NCI-H322M lung, 96% (inactive); in the experiment on HOP-62 NSCLC, 96.8% (inactive); with NCI-H460 lung it was 69.5% (inactive); in the experiment on NCI-H522 lung, 37.9% (inactive). Moreover, the growth in the experiment with A549/ATCC NSCLC was 5.7% (active); with 786-0 renal, 77.7% (inactive).

On to `O=C(O)c1cc(=O)[nH]c(=O)[nH]1`, for which the growth in the experiment on NCI-H23 lung is 104% (inactive) and 4.68% (active); in the experiment with NCI-H226 lung it was 102% (inactive) and 95% (inactive); in the experiment on NCI-H322M lung it was 89.8% (inactive) and 97.5% (inactive); with HOP-62 NSCLC, 115% (inactive) and 107% (inactive); in the experiment on NCI-H460 lung it was 111% (inactive) and 91.4% (inactive); in the experiment with NCI-H522 lung, 89.7% (inactive) and 18.9% (inactive). The growth was 98.3% (inactive) in the experiment with A549/ATCC NSCLC; 96.5% (inactive) and 103% (inactive) in the experiment on 786-0 renal; 99.6% (inactive) and 89.3% (inactive) in the experiment with COLO 205 colon.

`COC(=O)c1nc(=S)[nH]c(C(=O)OC)c1C(=O)c1ccc(OC)cc1`: the growth with NCI-H23 lung is 97.4% (inactive); in the experiment with NCI-H226 lung, 90.7% (inactive); with NCI-H322M lung, 104% (inactive); in the experiment on HOP-62 NSCLC it was 123% (inactive); in the experiment with NCI-H460 lung, 114% (inactive); in the experiment on NCI-H522 lung, 101% (inactive). In addition, the growth in the experiment with A549/ATCC NSCLC was 118% (inactive); in the experiment with 786-0 renal, 113% (inactive); in the experiment on COLO 205 colon it was 117% (inactive).

Source of the values: PubChem BioAssay (NCI).
